In the library only some 8% were active in any assay of this set; here they are far more common.
KB-V1 MDR tox – kills drug-selected multidrug resistant KB-V1 cells. actives 3.4% (n = 400,000). Potency, µM (top dose mostly 46.1 µM), usual class: cytotoxic. KB-V1 MDR cells viability, CellTiter-Glo, 72 h. AID 1347076; note: nearly all actives have a fitted effect of over 60% in size
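Cells of the MDR subline KB-V1 are plated, dosed with compound at multiple concentrations, and incubated 72 h at 37 degrees C; CellTiter-Glo is then added and luminescence read after 10 min.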
KB-3-1 tox – KB-3-1 parental cell cytotoxicity | KB-3-1 viability, CellTiter-Glo ATP luminescence, 72 h | Potency, µM (series often up to 46.1 µM), usual class: cytotoxic | actives 1.4% (n = 400,000) | AID 1347075; note: nearly all actives have a fitted effect of over 60% in size
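Luminescent ATP read-out (CellTiter-Glo) measures survival of drug-naive KB-3-1 cells after 72 h compound exposure at 37 °C. Titration series was screened from lowest to highest concentration, with DMSO vehicle plates as background controls.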
MCF10A rerep – DNA re-replication induction in MCF 10a cells; MCF 10A DNA re-replication, Hoechst nuclear intensity, 48 h; Potency, µM (series often up to 46.1 µM), usual class: activators; actives 2.9% (n = 350,000); note: nearly all actives have a fitted effect of over 50% in size
HT1080-NT tox – kills 2HG-producing HT-1080-NT fibrosarcoma cells; actives 1.6% (n = 360,000); HT-1080-NT fibrosarcoma viability, CellTiter-Glo ATP luminescence, 48 h; AID 686970; Potency, µM (doses to about 46.1 µM), most hits filed as cytotoxic;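 note: NT is the 2HG producing partner of a matched IDH1 knockdown line; nearly all actives have a fitted effect of over 55% in size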
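Viability of the 2HG-overproducing fibrosarcoma line after 48 hours of compound exposure at 37 degrees C was determined by luminescence with CellTiter-Glo, and concentration-effect curves were then fitted and categorized.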
HT1080 IDH1KD tx – kills HT-1080 cells with IDH1 knockdown | HT-1080 IDH1 knockdown viability, ATP luminescence, 48 h | actives 2% (n = 360,000) | Potency, µM (doses to about 46.1 µM), usual class: cytotoxic | AID 686971
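% activity derives from luminescence (CellTiter-Glo), normalised to DMSO and no-cell wells. HT-1080-IDH1KD cells, 750/well, had 48 h compound exposure at 37 °C.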
SW480 rereplic – inducers of DNA re-replication in SW480 colon cancer cells | SW480 DNA re-replication, Hoechst DNA content imaging, 48 h | Potency, µM (top dose mostly 46.1 µM), hits mostly activators | actives 1.8% (n = 340,000) | AID 624297; note: nearly all actives have a fitted effect of over 55% in size
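Quantitative HTS format with DMSO vehicle controls; 48 hr drug incubation at 37 C, then 40 min Hoechst staining and scanning imager measurement at 405 nm excitation.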
Of the large screens only hits and unclear results are named; the others gave an inactive call. Calls come from the whole dose curve; as a rule, active = well fitted curve in the direction sought with a large enough effect; inconclusive = small, poorly fitted or top-dose-only effect, or another doubt; inactive = no such curve, though single readings can be large; an effect the other way counts as inactive or inconclusive.

O=C(CNC(=O)c1cccs1)N=Nc1c(O)[nH]c2ccc(Br)cc12	KB-V1 MDR tox inconclusive
Cc1ccc(-c2nnc(N3CCCCCC3)c3ccccc23)cc1	KB-V1 MDR tox inconclusive, KB-3-1 tox 23.1µM, MCF10A rerep inconclusive
C=C(C)COc1ccc(-c2n[nH]c(C)c2-c2ccc(OC)cc2)c(O)c1	KB-V1 MDR tox inconclusive, KB-3-1 tox inconclusive, MCF10A rerep 20.6µM, HT1080-NT tox 20.6µM, HT1080 IDH1KD tx 18.4µM, SW480 rereplic inconclusive
CC(CCc1ccccc1)NC(=S)NC(=O)c1ccco1 (centres undefined)	KB-V1 MDR tox inconclusive
COc1cc(CN2CCCCCC2)cc(OC)c1O	none
CCOC(=O)[C@]12CCC=C1N(Cc1ccc(Cl)cc1Cl)C(=O)[C@H](CC(=O)NCc1cccc(C(F)(F)F)c1)C2	KB-V1 MDR tox 20.6µM, KB-3-1 tox inconclusive, HT1080-NT tox inconclusive, HT1080 IDH1KD tx inconclusive (no result: MCF10A rerep, SW480 rereplic)
Cc1ccc2[nH]c(=O)c(C3C(C#N)=C(N)Oc4c3ccc3cccnc43)cc2c1 (centres undefined)	KB-V1 MDR tox 2.6µM, KB-3-1 tox 16µM, MCF10A rerep inconclusive, HT1080 IDH1KD tx inconclusive, SW480 rereplic inconclusive
Cc1ccc(-c2nnc(SCC(=O)N/N=C/c3ccc(C)s3)n2-c2ccccc2)cc1	KB-V1 MDR tox 21µM, KB-3-1 tox inconclusive, MCF10A rerep 18µM, HT1080-NT tox inconclusive, HT1080 IDH1KD tx inconclusive, SW480 rereplic inconclusive
O=C(Cc1csc(-c2ccc(F)cc2)n1)Nc1cccc(S(=O)(=O)NC2=NCCC2)c1	none
COc1ccc(NC(=S)Nc2ccccc2)c(OC)c1	none
COC(=O)c1ccc(N2CCC(C)CC2)c(N)c1	KB-V1 MDR tox inconclusive, MCF10A rerep 21µM, SW480 rereplic inconclusive
O=C(NCCN1CCOCC1)c1ccc2c(c1)N(Cc1ccccc1)C(=O)c1ccccc1S2	MCF10A rerep inconclusive
CCOC(=O)C1CCCN(CC(=O)Nc2c(C(=O)OC)[nH]c3ccc(Br)cc23)C1 (centres undefined)	MCF10A rerep inconclusive, HT1080-NT tox inconclusive, HT1080 IDH1KD tx inconclusive
CCOc1ccccc1NC(=O)C1CCCN(C(=O)NCc2ccccc2)C1 (centres undefined)	KB-V1 MDR tox 8.2µM
Cn1c(=O)c2c(nc(Cl)n2Cc2ccc(Cl)c(Cl)c2)n(C)c1=O	KB-V1 MDR tox 16.4µM, KB-3-1 tox inconclusive
CCOC(=O)c1cc(C(C)C)sc1NC(=O)COC(=O)CCS(=O)(=O)c1ccccc1	KB-V1 MDR tox 18µM, SW480 rereplic inconclusive
O=C(c1ccccc1)c1nn(-c2cccc(Cl)c2)c2nc(-c3ccccc3)cc(=O)n12	KB-V1 MDR tox 4.1µM, KB-3-1 tox inconclusive
O=C1C2C3CCC(C3)C2C(=O)N1c1ccc(OS(=O)(=O)c2ccccc2)cc1 (centres undefined)	KB-V1 MDR tox 9.2µM, KB-3-1 tox inconclusive
O=C(CCN1C(=O)C2C3CCC(C3)C2C1=O)Nc1ccc(Br)cc1 (centres undefined)	SW480 rereplic 12µM
COc1ccc(NC(=O)C2CCCN(C(=O)NC3CCCCC3)C2)cc1OC (centres undefined)	KB-V1 MDR tox 15µM
O=[N+]([O-])c1cc(Cl)cc(/C=N\Nc2ccccn2)c1O	KB-3-1 tox inconclusive, MCF10A rerep inconclusive, HT1080-NT tox inconclusive, HT1080 IDH1KD tx inconclusive, SW480 rereplic 3.7µM
Cc1cc2oc3cc(NCCC4CCCN4C)ccc3c(=O)c2cc1C (centres undefined)	MCF10A rerep 16.4µM, HT1080-NT tox inconclusive, HT1080 IDH1KD tx inconclusive, SW480 rereplic inconclusive
NC(c1csc(Nc2nncc3ccccc23)n1)C1CCCCC1 (centres undefined)	KB-V1 MDR tox inconclusive, KB-3-1 tox inconclusive, HT1080-NT tox 20.6µM, HT1080 IDH1KD tx 23.1µM (no result: MCF10A rerep, SW480 rereplic)
O=C(NCC(c1cccs1)N1CCOCC1)c1ccc([N+](=O)[O-])cc1 (centres undefined)	none
Cc1cccc2cc(C(c3nnnn3CC3CCCO3)N3CCCc4ccccc43)c(=O)[nH]c12 (centres undefined)	KB-V1 MDR tox 18.4µM
COCCN=C1N[C@@H](c2ccc(Br)cc2)C(C(=O)OC)=C(C)N1Cc1ccccc1	HT1080-NT tox 23.1µM
N#Cc1cccc(NC(=O)CSc2ccccc2)c1	KB-V1 MDR tox inconclusive
O=C(CSCc1ccccc1)N1CCN(c2ccccc2)CC1	SW480 rereplic inconclusive
Cc1ccc(-n2c(=O)c3c(c4cc(C)ccc4n3C)n(CC(=O)NCCC3=CCCCC3)c2=O)cc1	none (no result: MCF10A rerep, HT1080-NT tox, HT1080 IDH1KD tx, SW480 rereplic)
COc1ccc(S(=O)(=O)N2CCCC(c3cc(C(=O)NCc4cccnc4)no3)C2)cc1 (centres undefined)	HT1080-NT tox inconclusive (no result: MCF10A rerep, SW480 rereplic)
CCOCCCNC(=O)/C(C#N)=C/c1ccc(Cl)c([N+](=O)[O-])c1	KB-V1 MDR tox inconclusive, KB-3-1 tox inconclusive, MCF10A rerep 18µM, HT1080-NT tox 23µM, HT1080 IDH1KD tx 33µM
COc1cc(CNC(C)(C)CO)cc(Br)c1OCc1ccc(Cl)cc1Cl	KB-V1 MDR tox 18µM, KB-3-1 tox inconclusive, MCF10A rerep 18µM, HT1080-NT tox 16µM, HT1080 IDH1KD tx 16µM
CCCCN(C(=S)SC)C1CCS(=O)(=O)C1 (centres undefined)	none
COc1ccc(-c2nc(NC(=O)c3ccccc3)sc2-c2ccc([N+](=O)[O-])cc2)cc1	KB-V1 MDR tox inconclusive, MCF10A rerep 13µM
O=C(NCCCn1ccnc1)c1cccc(Br)c1	SW480 rereplic 25.9µM
Cc1ccc(S(=O)(=O)C(CNC(=O)COc2ccccc2)c2cccs2)cc1 (centres undefined)	none (no result: MCF10A rerep, HT1080-NT tox, HT1080 IDH1KD tx, SW480 rereplic)
CCOC(=O)c1[nH]c2ccccc2c1NC(=O)c1ccc(S(=O)(=O)N2CCCCC2)cc1	MCF10A rerep 23.1µM
CC(=O)c1ccc(Nc2nc(C(N)Cc3ccc(C(F)(F)F)cc3)cs2)cc1 (centres undefined)	KB-V1 MDR tox 11.6µM, KB-3-1 tox inconclusive, HT1080-NT tox inconclusive, HT1080 IDH1KD tx inconclusive (no result: MCF10A rerep, SW480 rereplic)
Cc1nc2sc(-c3ccccc3)cc2c(=O)[nH]1	KB-V1 MDR tox 16.4µM, KB-3-1 tox inconclusive, MCF10A rerep 25.9µM, HT1080-NT tox inconclusive, HT1080 IDH1KD tx inconclusive, SW480 rereplic inconclusive
COc1ccc(-c2csc(N(CCCN(C)C)C(=O)c3ccc(C)cc3)n2)cc1	HT1080-NT tox inconclusive, HT1080 IDH1KD tx inconclusive
O=C(NC(c1ccc(F)cc1)c1ccc2ccccc2n1)C1CCN(CCOc2ccc(F)cc2)CC1 (centres undefined)	KB-V1 MDR tox 18µM, KB-3-1 tox inconclusive, HT1080-NT tox inconclusive, HT1080 IDH1KD tx 9.2µM (no result: MCF10A rerep, SW480 rereplic)
Cc1cc(C)cc(NC(=O)c2cc(C)n(Cc3cccs3)c2C)c1	MCF10A rerep 18µM, HT1080-NT tox inconclusive, HT1080 IDH1KD tx inconclusive, SW480 rereplic inconclusive
CN(Cc1cn(Cc2cccc(C(F)(F)F)c2)nn1)C1CN(Cc2cn(Cc3cccc(C(F)(F)F)c3)nn2)S(=O)(=O)C1 (centres undefined)	KB-V1 MDR tox inconclusive (no result: MCF10A rerep, SW480 rereplic)
Cc1ccc(NC(=O)COC(=O)C2CCC2)cc1S(=O)(=O)N1CCOCC1	none
